The whole screen tested about 290,000 compounds, of which about 260 (0.09%) were called active. Cut-off read from the data, not from the text of the source: active = inhibition above about 50%; inactive = the rest. Only a selection was taken, and actives are over-represented in it overall. Measured potencies and affinities stand elsewhere.
What follows are compounds tested against Kappa-type opioid receptor (Homo sapiens) (UniProt P41145) (assay: KOR antagonists, beta-arrestin recruitment, cell-based, luminescence, uHTS (AID 1778)). Conditions: antagonist mode, hits give high values; at 10 µM unless noted.
Chain of Kappa-type opioid receptor (Homo sapiens) (P41145 whole entry, looked up): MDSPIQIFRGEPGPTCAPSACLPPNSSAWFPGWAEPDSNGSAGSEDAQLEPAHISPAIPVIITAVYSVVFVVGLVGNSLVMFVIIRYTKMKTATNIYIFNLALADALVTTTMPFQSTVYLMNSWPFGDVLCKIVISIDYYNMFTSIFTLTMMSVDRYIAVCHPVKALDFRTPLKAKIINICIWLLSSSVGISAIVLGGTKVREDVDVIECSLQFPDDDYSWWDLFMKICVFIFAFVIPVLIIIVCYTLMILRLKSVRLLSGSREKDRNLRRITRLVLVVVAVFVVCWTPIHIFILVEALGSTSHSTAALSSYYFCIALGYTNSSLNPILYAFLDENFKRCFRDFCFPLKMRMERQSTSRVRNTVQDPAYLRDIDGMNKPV
For `COC(=O)Cc1cc(=O)n(-c2nc3ccccc3[nH]2)[nH]1`, the inhibition was 21.2% (inactive). In the case of `COc1ccc(C(=O)Nc2ccc(S(=O)(=O)Nc3nccnc3OC)cc2)cc1`, the inhibition is reported as -19% (inactive). In the case of `CC(C)C(C(=O)NC(C)(C)C)N1C(=O)c2ccccc2C1=O` (stereo not given), the inhibition is reported as -6.7% (inactive). For `CC(=O)Nc1ccc(S(=O)(=O)NCCC(=O)OCc2ccc([N+](=O)[O-])cc2)cc1`, the inhibition was 16.8% (inactive). With `NNC(=O)c1cc(-c2cccs2)nc2ccccc12` the inhibition was 40.8% (inactive). For `Cc1ccc(/C=C2\SC(=S)N(c3c(C)n(C)n(-c4ccccc4)c3=O)C2=O)cc1`, the inhibition was -2.4% (inactive). With `Clc1ccc(SCc2cc(N3CCOCC3)nc(-c3ccccn3)n2)cc1` the inhibition was 10.2% (inactive). `CCOC(=O)c1c(C)[nH]c(C)c1C(=O)CSc1nc2ccccc2c(=O)n1-c1ccc(Cl)cc1` was tested, and the inhibition was -15.4% (inactive). For `CCOC(=O)c1ccc(N/N=C/c2cc(Br)cc([N+](=O)[O-])c2O)cc1`, the inhibition was 60.8% [at 20 µM] (active). For `C/C(=N\Nc1ncc(Cl)cc1Cl)c1ccc(C#N)cc1`, the inhibition was -10% (inactive). In the case of `CCCOc1cccc(-c2cc(C(=O)N/N=C/c3cccnc3)c3ccccc3n2)c1`, the inhibition is reported as -14% (inactive). In the case of `CN(C)c1cc(Nc2ccc(O)cc2)c([N+](=O)[O-])c2nonc12`, the inhibition is reported as 40.9% (inactive). With `O=C(CCN1C(=O)S/C(=C/c2ccc(Cl)cc2)C1=O)N1CCOCC1` the inhibition was 36.7% (inactive). For `C=CCNC(=S)N/N=C(\C)c1cccnc1`, the inhibition was 3.5% (inactive). In the case of `CC1=C/C(=N\NC(=S)NCCc2ccccc2)CC(C)(C)C1`, the inhibition is reported as -16.1% (inactive). In the case of `CC1SCC(NC(=O)c2cccc(Cl)c2)CS1` (stereo not given), the inhibition is reported as -29.1% (inactive). For `O=C(O)c1ccccc1S(=O)(=O)NCC(O)COc1ccc(Br)cc1` (stereo not given), the inhibition was 22.9% (inactive). With `COc1ccc(C(=O)/C=C/C(=O)N(CC(=O)NC2CCCCC2)CC2CCCO2)c(O)c1` (stereo not given) the inhibition was 82.5% (active). For `COc1ccc(C(=O)N/C(=C/c2ccco2)C(=O)N2CCCCCC2)cc1`, the inhibition was -0.8% (inactive). In the case of `O=C(Nc1cccc([N+](=O)[O-])c1)c1ccccc1`, the inhibition is reported as 2.6% (inactive). `C=CCn1c(O)c(N=NC(=S)Nc2cccc(C)c2)c2ccccc21` was tested, and the inhibition was 34% (inactive). For `O=C(Nc1ccccc1)c1ccc(Nc2c([N+](=O)[O-])cc([N+](=O)[O-])c3ccccc23)cc1`, the inhibition was 20.1% (inactive). In the case of `O=C(OCn1ncc(Br)c(Br)c1=O)c1c(F)cccc1F`, the inhibition is reported as 28% (inactive). With `O=c1cc(-c2ccccc2)[nH]n1-c1nc2ccccc2[nH]1` the inhibition was 11.5% (inactive). For `O=C(Nc1ccnc(-c2cccnc2)n1)c1ccc(Cl)cc1`, the inhibition was -18.4% (inactive).

Reference: PubChem BioAssay AID1778 (Sanford-Burnham Center for Chemical Genomics, 2009)
